Results on 35 compounds are retold here after PubChem BioAssay (EPA / NIEHS).

Inconclusive results are not listed. Active and inactive are the calls of the source. Rule for the calls: active = hit-call score of the fitted dose curve at least 0.9, where 1 is the maximum; inconclusive = response in the unintended direction; inactive = score below 0.9.

A word on the AC50: it is the concentration giving half of the maximal activity seen.

The test in a line: ATG_XTT_Cytotoxicity: Cytotoxicity Assessment in the Attagene TRANS-FACTORIAL HepG2 Assay (AID 2283584).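 For AC50: cells exposed to compound for 24 h before reading; active means loss of viability signal versus DMSO baseline.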 The procedure, abridged: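 HepG2 human liver cells, transiently transfected with multiple GAL4-UAS reporter units, were dosed and read at 24 h by XTT as cell number. Loss of signal was fitted relative to DMSO negative control baseline.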
`C=CCOC(=O)c1ccc(C(=O)OCC=C)c(C(=O)OCC=C)c1`: the outcome was inactive. As for `CC(=O)CCC1=C(C)CCCC1(C)C`, the outcome was inactive. For the compound `CC(C)CCOCc1ccccc1`, the call was inactive. Take `CC(C)CO`: the compound was called inactive. As for `CCNc1nc(NC(C)(C)C)nc(OC)n1`, the call was inactive. Still for that read-out and setting: with `Cc1ccc(C)c(OCCCC(C)(C)C(=O)O)c1` the entry was “inactive”. Same read-out and setting: to `O=C(O)CCC(=O)O` belongs “inactive”; to `CC(C)(CO)C(O)C(=O)NCCCO` (stereo not given), “inactive”.

In the case of `CCCCCCCCCCCC(=O)N(C)CC(=O)O`, the result was inactive. For `[Cl][Sc]([Cl])[Cl]`, the call was inactive. As to `C=CCCCCCCCCOC(C)=O`, the compound was called inactive. Take `COc1cc(O)c(C(=O)c2ccccc2)cc1S(=O)(=O)O`: the call was inactive. For `CCc1cccc(CC)c1`, the result was inactive. Take `CCCCC(C=O)CC` (stereo not given): the outcome was inactive. For `[Cl][Eu]([Cl])[Cl]`, the outcome was inactive. Turning to `COC(=O)c1ccc(C(=O)OC)c(C(=O)OC)c1`, the compound was classed as inactive. On to `Cc1cc(=O)[nH]c(=O)[nH]1`, for which the compound was called inactive.

In the case of `Cc1ccc2c(c1)CCCN2`, the result was inactive. Still for that read-out and setting: to `O=C1CCCCC1C1CCCCC1` (stereo not given) belongs “inactive”.

`CCCCCCCCCC[N+](C)(CCCCCCCCCC)CCC[Si](OC)(OC)OC`: the AC50 is 43.9 µM (active).

For `CCOC(=O)[C@H](O)[C@@H](O)C(=O)OCC`, the compound was called inactive. Regarding `CCC(=O)C1CC(C(C)C)CC=C1C` (stereo not given), the outcome was inactive.

For the compound `CCOC(=O)C1=NN(c2ccc(Cl)cc2Cl)C(C)(C(=O)OCC)C1` (stereo not given), the compound was classed as inactive.

For the compound `CC1CCC(=O)C1=O` (stereo not given), the outcome was inactive.

On to `CCN(CC)c1cccc(C)c1`, for which the outcome was inactive. For `CCCCC(CC)COS(=O)(=O)O` (stereo not given), the compound was classed as inactive. Take `CC(C)C(=O)OCCc1ccccc1`: the result was inactive. In the case of `O=C1c2ccccc2C(=O)c2cc(S(=O)(=O)O)ccc21`, the outcome was inactive. With `CC1=CP(=O)(c2ccccc2)CC1` (stereo not given), the compound was called inactive. For `CC=CC(=O)OCC(C)C`, the compound was classed as inactive. `CCCCCCCO`: the compound was called inactive.

Turning to `COc1nccnc1CC(C)C`, the outcome was inactive. In the case of `C1CCSC1`, the outcome was inactive.

In the case of `CCCC=C(C=O)CC`, the compound was called inactive. For the compound `c1ccc2sc(SSN3CCOCC3)nc2c1`, the outcome was inactive.
